Experimental data published in PubChem BioAssay (NCATS).
Results filed as inconclusive are left out. Unmarked numbers belong to inactive results. Activity calls are given as the source filed them.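 Rule for the calls, unless noted: active = dose-dependent loss of cell ATP signal giving a full or clear fitted curve, ranked by lower potency value; inconclusive = weak partial curve or response only at the top dose; inactive = no loss of viability signal.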

experiment: Cell Viability - BJ (AID 421; calls by dose curve;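 note: cells exposed to compound for 40 hours at 37 °C before readout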); details: BJ fibroblast viability, qHTS
In short: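 Cytotoxicity in human BJ foreskin fibroblasts is scored as loss of cellular ATP after a 40-hour exposure, measured by luciferase luminescence. Controls are DMSO and 100 uM tamoxifen.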
Potency is the fitted concentration of half-maximal effect.

Row | Structure (SMILES) | Potency [µM]
1 | C=C(C)OC(C)=O | > 92
2 | NC(=O)NC(N)=O | > 92
3 | CC(=O)Nc1ccccc1C | > 92
4 | CCc1ccccc1O | > 92
5 | Cc1cccc(C)c1 | > 92
6 | O=C(O)c1ccccc1[N+](=O)[O-] | > 92
7 | C=CCCCCCCC=C | > 92
8 | Cc1ccc2c(c1[N+](=O)[O-])C(=O)c1ccccc1C2=O | > 92
9 | CC(C)(C)OC=O | > 92
10 | CC(C)(c1cc(Br)c(OCC(Br)CBr)c(Br)c1)c1cc(Br)c(OCC(Br)CBr)c(Br)c1 (stereo not drawn) | > 92
11 | CCCCCCCCCCCCC1CO1 (stereo not drawn) | > 92
12 | CCCOCC(C)O (stereo not drawn) | > 92
13 | Cc1c(N)cccc1[N+](=O)[O-] | > 92
14 | Nc1ccccc1[N+](=O)[O-] | > 92
15 | O=C(O)c1c(Cl)cccc1Cl | > 92
16 | Nc1nc(-c2ccccc2)cs1 | > 92
17 | CCC(C)=O | > 92
18 | Nc1c(Cl)cc(Cl)cc1Cl | > 92
19 | CCOc1ccccc1N | > 92
20 | O=Cc1ccc(CO)o1 | > 92

Row | Structure (SMILES) | Potency [µM]
21 | C=C(C)C(=O)OCC(C)O (stereo not drawn) | > 92
22 | Nc1ccc(Cl)cc1[N+](=O)[O-] | > 92
23 | CCCCC=O | > 92
24 | COC(=O)c1ccccc1 | > 92
25 | CC(=C/C=C/C(C)=C/C=C/C=C(C)/C=C/C=C(C)/C=C/C(=O)O)/C=C/C(=O)O | > 92
26 | Cc1cccc([N+](=O)[O-])c1C(=O)O | > 92
27 | Cc1cc(C)cc(N)c1 | > 92
28 | C1COC1 | > 92
29 | O=C(O)c1ccccc1C(=O)O | > 92
30 | Cc1c(N)cccc1N | > 92
31 | CC(=O)c1cc(C)oc1C | > 92
32 | CC(C)=CCl | > 92
33 | Fc1ccccc1 | > 92
34 | O=[N+]([O-])c1ccc(Cl)cc1Cl | > 92
35 | O=[N+]([O-])c1cc(C(F)(F)F)ccc1Cl | > 92
36 | CCc1ccccc1 | > 92
37 | CCN(CC)c1cccc(O)c1 | > 92
38 | CC(C)N=C=NC(C)C | > 92
39 | CCOC(=O)C(C)C(C)=O (stereo not drawn) | > 92

experiment: Cell Viability - Jurkat (AID 426); details: qHTS;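 note: cells exposed to compound for 40 hours at 37 °C before ATP read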
In short: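 Cells of the human T-cell leukemia line Jurkat (E6-1) are seeded at 5000 per well, treated with compound across a concentration range for 40 hours at 37 °C, then lysed with CellTiter-Glo; luminescence reports ATP.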

Row | Structure (SMILES) | Potency
40 | C=C(C)OC(C)=O | > 92 µM
41 | NC(=O)NC(N)=O | > 92 µM
42 | CC(=O)Nc1ccccc1C | > 92 µM
43 | CCc1ccccc1O | > 92 µM
44 | Cc1cccc(C)c1 | > 92 µM
45 | O=C(O)c1ccccc1[N+](=O)[O-] | > 92 µM
46 | C=CCCCCCCC=C | > 92 µM
47 | Cc1ccc2c(c1[N+](=O)[O-])C(=O)c1ccccc1C2=O | > 92 µM
48 | CC(C)(C)OC=O | > 92 µM
49 | CC(C)(c1cc(Br)c(OCC(Br)CBr)c(Br)c1)c1cc(Br)c(OCC(Br)CBr)c(Br)c1 (stereo not drawn) | 46.9 µM (active)
50 | CCCCCCCCCCCCC1CO1 (stereo not drawn) | > 92 µM
51 | CCCOCC(C)O (stereo not drawn) | > 92 µM
52 | Cc1c(N)cccc1[N+](=O)[O-] | > 92 µM
53 | Nc1ccccc1[N+](=O)[O-] | > 92 µM
54 | O=C(O)c1c(Cl)cccc1Cl | > 92 µM
55 | Nc1nc(-c2ccccc2)cs1 | > 92 µM
56 | CCC(C)=O | > 92 µM
57 | Nc1c(Cl)cc(Cl)cc1Cl | > 92 µM
58 | CCOc1ccccc1N | > 92 µM
59 | O=Cc1ccc(CO)o1 | > 92 µM

Row | Structure (SMILES) | Potency
60 | C=C(C)C(=O)OCC(C)O (stereo not drawn) | > 92 µM
61 | Nc1ccc(Cl)cc1[N+](=O)[O-] | > 92 µM
62 | CCCCC=O | > 92 µM
63 | COC(=O)c1ccccc1 | > 92 µM
64 | CC(=C/C=C/C(C)=C/C=C/C=C(C)/C=C/C=C(C)/C=C/C(=O)O)/C=C/C(=O)O | > 92 µM
65 | Cc1cccc([N+](=O)[O-])c1C(=O)O | > 92 µM
66 | Cc1cc(C)cc(N)c1 | > 92 µM
67 | C1COC1 | > 92 µM
68 | O=C(O)c1ccccc1C(=O)O | > 92 µM
69 | Cc1c(N)cccc1N | > 92 µM
70 | CC(=O)c1cc(C)oc1C | > 92 µM
71 | CC(C)=CCl | > 92 µM
72 | Fc1ccccc1 | > 92 µM
73 | O=[N+]([O-])c1ccc(Cl)cc1Cl | > 92 µM
74 | O=[N+]([O-])c1cc(C(F)(F)F)ccc1Cl | > 92 µM
75 | CCc1ccccc1 | > 92 µM
76 | CCN(CC)c1cccc(O)c1 | > 92 µM
77 | CC(C)N=C=NC(C)C | > 92 µM
78 | CCOC(=O)C(C)C(C)=O (stereo not drawn) | > 92 µM
